Measured values: paper PMC4552634, “A New Set of Chemical Starting Points with Plasmodium falciparum Transmission-Blocking Potential for Antimalarial Drug Discovery” (PLoS ONE, 2015)
In all, about 13,000 compounds went through this assay and about 3,200 (25%) showed an effect of 50% or more. The list shows a part of the results.

Tested on: P. falciparum stage V gametocytes
Parameters: BacTiter-Glo ATP luminescence viability of purified stage V gametocytes in 384-well plates, per cent inhibition versus DMSO
Settings: 48 h, 5 µM; inhibitor

SMILES	% Inhibition [%]
O=C(Nc1ccc(OCc2ccccc2)cc1)c1nc2ccccc2nc1Cl [TCMDC-124732]	4.904
COc1ccc(N2C(=O)C3C(C2=O)C2(C)c4ccccc4C3(C)c3ccccc32)c([N+](=O)[O-])c1 (stereo not drawn) [TCMDC-125621]	9.788
COc1cc2nc(-c3ccccc3)nc(N3CCN(CC(=O)N4CCCC4)CC3)c2cc1OC [TCMDC-125097]	-15.61
CC1(C)NC(N)=NC(=N)N1OCC1CCCCC1 [TCMDC-131616]	-0.7745
COc1ccc(-c2nc(NC(=O)Cc3ccc(OC)c(OC)c3)sc2C)cc1 [TCMDC-123619]	10.74
COc1cc(Nc2nccc(N3CCC(NS(=O)(=O)c4ccc(NC(C)=O)cc4)CC3)n2)cc(OC)c1OC [TCMDC-133634]	-31.03
O=S(=O)(Nc1ccc2nccc(N3CCNCC3)c2c1)c1ccc2c(Cl)cccc2c1 [TCMDC-139383]	15.64
CN1CCN(CCCNc2ncc3c(-c4ccc(NC(=O)Nc5cc(C(F)(F)F)ccc5F)c(F)c4)nn(C)c3n2)CC1 [TCMDC-141611]	81.4
O=C(Nc1ccc([N+](=O)[O-])cc1)c1nn(-c2ccccc2)cc1N=Cc1cccc(O)c1 [TCMDC-124108]	-28.07
CCCc1cc([C@@H](O)[C@@H]2C[C@@H]3CCN2C[C@@H]3CC)c2ccccc2n1 [TCMDC-131428]	-9.828
O=C(/C=C/c1ccc(Cl)cc1)NCCCCCN1CCCC(C(=O)Nc2ccc(Cl)c(Cl)c2)C1 (stereo not drawn) [TCMDC-136125]	-14.11
CN1CCC(C(=O)Nc2ccc(-c3cccc(-c4nc5ccc(F)cc5[nH]4)c3)cc2)CC1 [TCMDC-132180]	28.01
CCc1ccc(S(=O)(=O)Nc2cccc(CCN3CCC(N4CCCCC4)CC3)c2)cc1 [TCMDC-134077]	77.96
Cc1[nH]c(C)c(-c2cccc(-c3ccc(OC(F)(F)F)cc3)c2)c(=O)c1Br [TCMDC-135303]	76.13
O=C(Nc1ccc(C(=O)OCC2CCCN3CCCCC23)cc1)c1ccc([N+](=O)[O-])cc1 (stereo not drawn) [TCMDC-124028]	-7.885
CCOc1ccnc(=O)[nH]1 [TCMDC-124258]	20.67
O=C(COc1ccccc1)Nn1cnc2ccccc21 [TCMDC-124536]	15.87
Cn1c(Nc2cc(C(C)(C)C)on2)nc2cc(Nc3ccnc(Nc4cccc(CS(C)(=O)=O)c4)n3)ccc21 [TCMDC-141893]	24.31
COc1cc(SC)c(Br)cc1-c1nc2ccncc2[nH]1 [TCMDC-138164]	-13.77
COc1ccc2c(=O)c(Br)c(C)[nH]c2c1 [TCMDC-137426]	72.62
C=CCOc1ccccc1CNCC(O)c1cc(Br)cs1 (stereo not drawn) [TCMDC-140498]	-6.926
Cc1cccc2[nH]c(-c3cccc(-c4cccc(NC(=O)COc5ccccc5C(N)=O)c4)c3)nc12 [TCMDC-132130]	45.07

SMILES	% Inhibition [%]
Cc1[nH]c(C)c(-c2ccc(-c3ccc(F)cc3)nc2)c(=O)c1Br [TCMDC-135925]	64.89
Oc1ccc2[nH]c(-c3cccc(F)c3)nc2c1CN1CCC(O)(c2ccccc2)CC1 [TCMDC-136359]	-19.77
CCCc1cc(Cc2cnc(N)nc2N)cc(CC)c1O [TCMDC-138059]	-83.65
COc1ccc2nccc([C@@H](O)CN3CCC(NCCOc4cccc(C(F)(F)F)c4Cl)CC3)c2c1 [TCMDC-140661]	20.87
CCN1CCC2(c3cccc(OC)c3)Cc3nc4ccccc4c(-c4ccccc4)c3CC2C1 (stereo not drawn) [TCMDC-138968]	77.57
O=C(NCC1CCN(Cc2cccc(C(F)(F)F)c2)C1)c1cc(-c2cccc(Cl)c2)cs1 (stereo not drawn) [TCMDC-134485]	50.21
O=C(NOCc1ccccc1)c1cc(Cl)ccc1O [TCMDC-131603]	3.846
Cn1c2c(c3ccccc31)CN(CCC1(c3ccc(Cl)c(Cl)c3)CN(C(=O)c3ccccc3)CCO1)CC2 (stereo not drawn) [TCMDC-135562]	-29.91
O=C(/C=C/c1ccc(Cl)c(Cl)c1)NC1CCC(CN2CCC(Cc3c[nH]c4ccccc34)CC2)CC1 (stereo not drawn) [TCMDC-140141]	5.841
CCc1nc(N)nc(N)c1-c1ccc(F)c(F)c1 [TCMDC-137370]	12.31
COc1ccccc1-c1nc2c(ccc3nc(N)nc(N)c32)[nH]1 [TCMDC-137976]	123.3
CCOc1cc2ncnc(Nc3ccc(OCc4c(F)cccc4F)c(OC)c3)c2cc1OCC [TCMDC-131911]	15.37
COc1cccc(COCC(O)CN(CCc2ccccn2)C(=O)c2ccccc2F)c1 (stereo not drawn) [TCMDC-141311]	5.48
COc1ccnc(NCCCNCc2cn(S(=O)(=O)c3ccccc3)c3ccccc23)c1 [TCMDC-140380]	99.09
Cn1cc(CCNc2ccnc(N3CCC(c4ncc[nH]4)CC3)n2)c2ccccc21 [TCMDC-135120]	26.64
O=C(NCCCCCN1CCC(c2c[nH]c3ccccc23)CC1)Nc1cccc(C(F)(F)F)c1 [TCMDC-139217]	-48
Cc1[nH]c(C)c(-c2ccc(-c3ccccc3C(F)(F)F)nc2)c(=O)c1Br [TCMDC-135881]	80.96
Cc1cc(N)nc2ccc(CNCCc3ccccc3Br)cc12 [TCMDC-138092]	32.49
O=S(=O)(NCCN1CCCC1)c1cccc(-c2cccc(CNCc3ccccc3)c2)c1 [TCMDC-132226]	104
CCN(CC)CCCN(C(=O)Nc1ccc(C#N)cc1)c1nc(-c2ccc(F)cc2)cs1 [TCMDC-136664]	-0.5138
Cc1[nH]c2ccc(NS(C)(=O)=O)cc2c1C1CCN(CCC2CCN(C(=O)/C=C/c3ccc(Cl)c(Cl)c3)CC2)CC1 [TCMDC-140126]	-29.87
S=C(Nc1cccc(Cl)c1)NC1CCN(c2ccnc3cc(Cl)ccc23)C1 (stereo not drawn) [TCMDC-133400]	41.6

SMILES	% Inhibition [%]
COc1cccc(CNC[C@@H](O)[C@H](Cc2ccccc2)NC(=O)c2cc3c4c(c2)c(C(C)C)cn4CCS(=O)(=O)N3C)c1 [TCMDC-135536]	25
COc1c(OC)c(OC)c2ccccc2c1CNCCCCCCNCc1c(OC)c(OC)c(OC)c2ccccc12 [TCMDC-137827]	106
O=[N+]([O-])c1ccc(C2=NN(S(=O)(=O)c3c(Cl)cc(Cl)cc3Cl)CCCC2)cc1 [TCMDC-135423]	-33.18
Oc1ccc(Nc2ccnc3cc(Cl)ccc23)cc1 [TCMDC-125528]	-45.78
O=C(Nc1ccc(Cl)cc1)c1cc(Cl)ccc1NC(=O)C1CCc2ccccc2O1 (stereo not drawn) [TCMDC-136640]	-15.02
Cc1cc(OCC2CCN(c3ccc(C(=O)NC4CC4)cn3)CC2)ccc1F [TCMDC-134031]	14.38
CC(=O)Nc1ncc(C(=O)Nc2cccc(-c3cccc(-c4nc5c(C)cccc5[nH]4)c3)c2)s1 [TCMDC-136920]	35.18
Cc1c(-c2cccc(CNCCc3ccc(Cl)cc3)c2)cnc(N)c1C [TCMDC-138274]	9.871
CC(C)(C)c1ccc(OC(=O)c2ccc(NC(=O)N[C@@H](Cc3ccc(O)cc3)C(=O)NC3CCN(Cc4ccc(O)cc4)C3)cc2)cc1 (stereo partly drawn) [TCMDC-135359]	23.01
O=C(c1ccc(O)c(-c2cc(Cl)cc(Cl)c2)c1)N(CCO)CCO [TCMDC-140160]	-5.034
Nc1cccc(CNCc2cccc(-c3cccc(-c4nc5ccccc5[nH]4)c3)c2)c1 [TCMDC-132942]	-10.95
O=C(NCC1CCN(Cc2cccc(C(F)(F)F)c2)C1)c1cc(-c2cccc(F)c2)cs1 (stereo not drawn) [TCMDC-134484]	54.37
N#C/N=C(\NCCCCCCCCN/C(=N\C#N)NCCSCc1csc(N=C(N)N)n1)NCCCSc1csc(N=C(N)N)n1 [TCMDC-139456]	-7.363
Cc1cccc2nc(-c3ccc(-c4cccc(CNCc5ccccc5)c4)s3)[nH]c12.O=C(O)C(F)(F)F [TCMDC-132703]	-30.5
Cc1cc(=O)c(-c2ccc(Oc3cccc(OC(F)(F)F)c3)cc2)c(C)[nH]1 [TCMDC-137266]	80.76
Cc1c2c(nn1-c1ccccc1)C(c1ccccc1)N(c1ccccc1)C2=O (stereo not drawn) [TCMDC-131674]	-2.033
Cn1cncc1C(=O)Nc1ccc(-c2cccc(-c3nc4ccc(F)cc4[nH]3)c2)cc1 [TCMDC-137056]	28.45
COc1cc(NC(=O)c2cccs2)c(C(=O)NCc2ccc(C)cc2)cc1OC [TCMDC-125007]	20.88
COc1cc(-c2cnc(N)c(-c3nc4ccccc4[nH]3)c2)cc(OC)c1OC [TCMDC-138793]	9.298
COc1ccc(CNC2CCCC2)cc1-c1ccc(S(=O)(=O)NCCN2CCCC2)s1 [TCMDC-132299]	107.1
Clc1nc(Cl)c2c(ccn2Cc2ccccc2)n1 [TCMDC-137801]	10.13
COc1ccc(OC)c(CC2c3ccc(Br)c(O)c3CCN2C)c1 (stereo not drawn) [TCMDC-137439]	12.74
